Here are results for 39 molecules from PubChem BioAssay (NCATS).

Inconclusive results are not listed. Entries that show only a call come without a potency. The source made the active and inactive calls. Calls follow the shape of the dose curve; as a rule, active = well fitted inhibition curve with a large enough effect; inconclusive = small, poorly fitted or top-dose-only effect, or effect the other way; inactive = no such curve, though single readings can be large or run the other way.
Potency is read from the fitted curve at half-maximal effect.

The nature of the experiment: High Content Imaging Cell-Based qHTS for Inhibitors of the mTORC1 Signaling Pathway in MEF Cells (AID 2667). The settings on record: series mostly up to 38.3 µM. The text has this:
NIH Molecular Libraries Probe Production Centers Network [MLPCN]
NIH Chemical Genomics Center [NCGC]
Assay Submitter (PI): Blenis, John; Hoffman, Greg; Harvard University
NCGC Assay Overview: The mammalian target of rapamycin (mTOR) is an intracellular serine/threonine kinase Aberrant regulation of mTOR signaling plays a causative role in a number of human diseases, including cancer, benign tumors such as lymphangioleiomyomatosis (LAM) and Tuberous Sclerosis Complex (TSC), and metabolic diseases such as diabetes and obesity. This project aims to identify inhibitors of ribosomal protein S6 (rpS6) phosphorylation. The phosphorylation of rpS6 is a key event downstream of mTOR activation. The assay uses a phospho-specific antibody of phospho-rpS6 to detect inhibitors of mTOR activation. Mutations in the Tsc1 and Tsc2 genes are the underlying genetic lesions responsible for TSC, causing constitutive activation of the mTORC1 pathway and leading to profound effects on cell metabolism. Aberrant metabolism in cancer has recently received significant attention as a target to develop therapeutic agents in the treatment of cancer.1 As Tsc2-/- cells have lost the ability to respond to energy and growth factor deprivation, these cells are unable to properly down regulate cellular biosynthetic processes in response to metabolic stress, and are thus extremely sensitive to glucose deprivation-induced death.2 A central goal of this project is to explore the unique cell survival and metabolic properties of cells with Tsc1 or Tsc2 by screening for compounds that selectively target the Tsc2-/- MEFs by screening both Tsc2-/- and WT MEF cell lines. We hope to better understand these aspects of TSC physiology in order to exploit them for therapeutic benefit.
NCGC IN Cell Assay Protocol:
For quantitative high throughput analysis of mTORC1 signaling, we developed a cell-based assay for immuno-fluorescence based detection of rpS6 phosphorylation on the Acumen Explorer that will be used a platform for the primary small molecule screen. Mouse embryonic fibroblasts (MEFs) are cultured in 1536-well plates using DMEM + 10% FBS. Twenty-four hrs after plating, test compounds (solubilized in DMSO) are delivered and incubated with the cells for 24 hrs at 37 degree Celsius. Following the incubation, media with compound is aspirated and the cells are fixed in 4% paraformaldehyde (PFA) containing PBS + 0.2% TX-100. Next, PFA is aspirated, cells are washed two times with PBS plus 0.2% TX-100 and the cells are blocked for 1 hr at room temperature (blocking buffer: LiCOR Blocking Buffer plus 0.2% TX-100). This is followed by aspiration and staining with Alexa-488 conjugated-phospho-rpS6 Ser235/236 antibody for 2 hours at room temperature (Cell Signaling Technology # 4803, 1:50 dilution in blocking buffer). Cells are washed two times with PBS plus 0.2% TX-100, and stained with 10 uM propidium iodide (PI) for 20-25 minutes for cell number measurement (1:500 dilution of Hoescht staining is also added for IN Cell imaging). Active wells which are selected (based on Acumen results) are imaged on the IN Cell 1000 (GE Healthcare) using the D360/40X and HQ480/40X excitation filters for the Hoechst and Alexa-488 cytoplasmic stains, respectively. The fluorescence emission filters used were HQ460/40M and HQ535/50M for the Hoechst and Alexa-488 cytoplasmic stains, respectively. The normalized phospho-S6 staining is calculated as the ratio of […] for the single concentration rapamycin control ([…] nM) and DMSO columns. […] Inhibition of the pathway is defined based on the normalized phospho-S6 intensity in rapamycin treated cells. Each treatment is reported as the % positive cells in the well, where thresholds are defined by selecting wells with the highest and lowest signal and differentiating between the % non-active and % active populations. […]
On to `CN(C)CC[C@@H](c1ccc(Cl)cc1)c1ccccn1`, for which the Potency result is “inactive”.
The entry for `COc1ccc(Cl)cc1C(=O)NCCc1ccc(S(=O)(=O)NC(=O)NC2CCCCC2)cc1` is “inactive”; for `C[C@]12C[C@H](O)[C@H]3[C@@H](CCC4=CC(=O)CC[C@@]43C)[C@@H]1CC[C@@H]2C(=O)CO` it is “inactive”.
Regarding `CC1=C(CC(=O)O)c2cc(F)ccc2/C1=C\c1ccc(S(C)(=O)=O)cc1`, the Potency entry was “inactive”.
The entry for `CNCC(O)c1ccc(O)c(O)c1` (centres undefined) is “inactive”; for `CN(C)CCOC(C)(c1ccccc1)c1ccccn1` (centres undefined) it is “inactive”.
On to `Nc1ncnc2c1ncn2[C@@H]1O[C@H](CO)[C@@H](O)[C@H]1O`, for which the Potency entry is “inactive”.
Next, `N=c1c[n+](N2CCOCC2)[n-]o1`: “inactive”; `CC1=C(CC(=O)O)c2cc(F)ccc2/C1=C\c1ccc(S(C)=O)cc1` (centres undefined): “inactive”.
The entry for `COCCOC(=O)C1=C(C)NC(C)=C(C(=O)OC/C=C/c2ccccc2)C1c1cccc([N+](=O)[O-])c1` (centres undefined) is “inactive”; for `O=C1N=C(O)CN1/N=C/c1ccc(-c2ccc([N+](=O)[O-])cc2)o1` it is “inactive”; for `CSc1ccc2c(c1)C(N1CCN(C)CC1)Cc1ccccc1S2` (centres undefined) it is “inactive”.
As to `CSc1ccc2c(c1)N(CCC1CCCCN1C)c1ccccc1S2` (centres undefined), the Potency entry is “inactive”.
For `CC(C)(C)[C@]1(O)CCN2C[C@H]3c4ccccc4CCc4cccc(c43)[C@@H]2C1`, the Potency entry is “inactive”.
Turning to `CC(C)(C(=O)O)c1ccc(C(O)CCCN2CCC(C(O)(c3ccccc3)c3ccccc3)CC2)cc1` (centres undefined), the Potency result was “inactive”.
Next, `CC[C@H]1CN2CCc3cc(OC)c(OC)cc3[C@@H]2C[C@@H]1C[C@H]1NCCc2cc(OC)c(OC)cc21`: “inactive”.
Next, `C#CCN(C)Cc1ccccc1`: “inactive”; `CNC(=O)Oc1ccc2c(c1)[C@]1(C)CCN(C)[C@@H]1N2C`: “inactive”; `CNCCCC1c2ccccc2C=Cc2ccccc21`: “inactive”.
Next, `NC1CCN(c2cccc(Cl)n2)CC1`: “inactive”; `CCCCCCCCCCCCCCCC(=O)NCCO`: “inactive”; `CC(C)C(=O)c1c(C(C)C)nn2ccccc12`: “inactive”.
Regarding `CC(=O)OCC(=O)[C@@]1(O)CC[C@H]2[C@@H]3CCC4=CC(=O)CC[C@]4(C)[C@H]3C(=O)C[C@@]21C`, the Potency result is “inactive”.
The entry for `NC(N)=NCCC[C@H](N)C(=O)O` is “inactive”.
The entry for `CC1=C(/C=C/C(C)=C/C=C/C(C)=C/C(=O)O)C(C)(C)CCC1` is “inactive”; for `CCN(CC)C(C)CN1c2ccccc2Sc2ccccc21` (centres undefined) it is “inactive”; for `C[C@]12CC[C@@H]3c4ccc(O)cc4CC[C@H]3[C@@H]1CCC2=O` it is “inactive”.
The entry for `C=Cc1c(C)c2cc3[nH]c(cc4nc(cc5nc(cc1[nH]2)C(C)=C5CCC(=O)O)C(CCC(=O)O)=C4C)c(C)c3C=C` is “inactive”.
Take `Nc1cc(=O)[nH]c(N)n1`: the Potency result is “inactive”.
Consider `CCN(CC)CCCC(C)Nc1c2ccc(Cl)cc2nc2ccc(OC)cc12` (centres undefined), for which the Potency is 14.7 µM (active).
The entry for `CC(C)(C)c1onc(OCP(=O)(O)O)c1CC(N)C(=O)O` (centres undefined) is “inactive”.
Next, `COC(=O)C1=C(C)NC(C)=C(C(=O)OC)C1c1ccccc1[N+](=O)[O-]`: “inactive”; `CCCn1cnc2c1c(=O)n(CCCCC(C)=O)c(=O)n2C`: “inactive”; `CCN(CC)CCNC(=O)c1cc(Cl)c(N)cc1OC`: “inactive”.
Turning to `C[C@](N)(Cc1ccc(O)cc1)C(=O)O`, the Potency entry is “inactive”.
The entry for `CC(CN(C)C)CN1c2ccccc2CCc2ccccc21` (centres undefined) is “inactive”; for `CCN(CC)CCOC(=O)C1(C2CCCCC2)CCCCC1` it is “inactive”; for `NC(=O)c1ncn([C@@H]2O[C@H](CO)[C@@H](O)[C@H]2O)n1` it is “inactive”.
The entry for `CC(C)NC[C@H](O)c1ccc(O)c(O)c1` is “inactive”.
